{"source": "paper PMC13083723", "about": "(Patterns, 2026)", "note": "In all, about 5,400 compounds went through this assay and about 190 (3.5%) showed an effect of 50% or more. Only a selection was taken, and strong results are over-represented in it overall."}
{"system": "Vero-E6", "test": "primary screen, phospholipidosis by LipidTOX staining; higher = more effect of the substance", "details": "10 µM", "method_in_brief": "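Single-concentration screen at 10 μM, with DMSO 0.1 v/v % and amiodarone 10 μM as controls. Read-out is LipidTOX Red phospholipid staining, which tolerates aldehyde fixation, in Vero-E6 cells.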", "units": {"result_ITMP": "%"}}
{"smiles": "C[C@H](/C=C/[C@H](C)C(C)(C)O)[C@H]1CC[C@H]2/C(=C/C=C3C[C@@H](O)C[C@H](O)C3)CCC[C@]12C", "result_ITMP": -0.26}
{"smiles": "CCC(C)CNCC(=O)N1CCc2sccc2C1COc1cccc(C)c1", "note": "(stereo not drawn)", "result_ITMP": 57.8}
{"smiles": "CSCC[C@H](NC(=O)[C@H](CC(C)C)NC(=O)CNC(=O)[C@H](Cc1ccccc1)NC(=O)[C@H](Cc1ccccc1)NC(=O)[C@H](CCC(N)=O)NC(=O)[C@H](CCC(N)=O)NC(=O)[C@@H]1CCCN1C(=O)[C@H](CCCCN)NC(=O)[C@@H]1CCCN1C(=O)[C@@H](N)CCCNC(=N)N)C(N)=O", "result_ITMP": -6.88}
{"smiles": "CCN(CC)C(C)C(=O)c1ccccc1", "note": "(stereo not drawn)", "result_ITMP": -5.15}
{"smiles": "COc1ccc(C(=O)/C(Cc2cc(OC)c(OC)c(OC)c2)=C(\\C(=O)[O-])c2ccc3c(c2)OCO3)cc1", "result_ITMP": -3.57}
{"smiles": "CN1C[C@@H]2c3ccccc3Oc3ccc(Cl)cc3[C@H]2C1.CN1C[C@H]2c3ccccc3Oc3ccc(Cl)cc3[C@@H]2C1", "result_ITMP": 65.2}
{"smiles": "COc1ccc2cc(-c3[nH]c(-c4ccc(S(C)=O)cc4)nc3-c3ccncc3)ccc2c1", "note": "(stereo not drawn)", "result_ITMP": -3.68}
{"smiles": "CCN(CC)CCOC(=O)C1(c2ccccc2)CCCC1", "result_ITMP": 2.32}
{"smiles": "CCC[C@@H]1C[C@@H](C(=O)N[C@H]([C@H]2O[C@H](SC)[C@H](O)[C@@H](O)[C@H]2O)[C@H](C)O)N(C)C1", "result_ITMP": -3.49}
{"smiles": "C=CCN1CCC23c4c5ccc(O)c4O[C@H]2C(=O)CC[C@@]3(O)[C@H]1C5", "result_ITMP": -3.91}
{"smiles": "CCN(CC)CCOc1ccc2c(c1)C(=O)c1cc(OCCN(CC)CC)ccc1-2", "result_ITMP": 57.2}
{"smiles": "Nc1nc(=O)c2c(CCc3ccc(C(=O)N[C@@H](CCC(=O)[O-])C(=O)[O-])cc3)c[nH]c2[nH]1", "result_ITMP": -3.84}
{"smiles": "C=C[C@H]1C[N@]2CC[C@H]1C[C@@H]2[C@@H](O)c1ccnc2ccc(OC)cc12", "result_ITMP": 11.5}
{"smiles": "Cn1cc(-c2ccc3ncc(Cc4ccc5ncccc5c4)n3n2)cn1", "result_ITMP": 3.96}
{"smiles": "CC(C)c1ccc(C(=O)c2cccs2)c(SCCCCCCCCN(C)C)n1", "result_ITMP": 77}
{"smiles": "COc1cc(NC(=O)c2ccc(-c3ccc(Cl)cc3)o2)cc(OC)c1", "result_ITMP": 2.29}
{"smiles": "COc1ccc(CCNCc2ccc(OCc3ccc(Cl)nc3)c(OC)c2)cc1OC", "result_ITMP": 59.3}
{"smiles": "O=C1NCN(c2ccccc2)C12CCN(CCCC(c1ccc(F)cc1)c1ccc(F)cc1)CC2", "result_ITMP": 1.98}
{"smiles": "CC(C)N1CCN(c2ccc(C(=O)c3c(-c4ccc(O)cc4)sc4cc(O)ccc34)cc2)CC1", "result_ITMP": -7.16}
{"smiles": "C=CC(=O)N1CCC(Oc2cc3c(Nc4ccc(Cl)c(Cl)c4F)ncnc3cc2OC)CC1", "result_ITMP": 35.1}
{"smiles": "O=S(=O)([O-])Oc1ccc(C(c2ccc(OS(=O)(=O)[O-])cc2)c2ccccn2)cc1", "result_ITMP": -7.14}
{"smiles": "CCOC(=O)Nc1ccc2c(c1)N(C(=O)CCN1CCOCC1)c1ccccc1S2", "result_ITMP": -8.3}
{"smiles": "CCCC[C@@H](NC(=O)[C@@H](Cc1cn(C(=O)OC)c2ccccc12)NC(=O)[C@H](CC(C)(C)C)NC(=O)N1[C@H](C)CCC[C@@H]1C)C(=O)[O-]", "result_ITMP": -3.76}
{"smiles": "Nc1nc2[nH]nnc2c(=O)[nH]1", "result_ITMP": 1.34}
{"smiles": "Cn1ncnc1COc1nn2c(-c3cc(F)ccc3F)nnc2cc1C(C)(C)C", "result_ITMP": -6.83}
{"smiles": "CCn1c(=O)/c(=C2\\Sc3ccccc3N2C)s/c1=C/c1cccc[n+]1CC", "result_ITMP": -7.97}
{"smiles": "COC(=O)C1=C(C)NC(C)=C(C(=O)O[C@H]2CCN(Cc3ccccc3)C2)[C@H]1c1cccc([N+](=O)[O-])c1", "result_ITMP": 21.2}
{"smiles": "COc1ccc2cc1Oc1ccc(cc1)C[C@H]1c3cc(c(OC)cc3CCN1C)Oc1c(OC)c(OC)cc3c1[C@H](C2)N(C)CC3", "result_ITMP": 17.4}
{"smiles": "CC(C)c1cc2c(cc1S(=O)(=O)O)[C@@]1(C)CCC[C@@](C)(C(=O)O)[C@@H]1CC2", "result_ITMP": -4.65}
{"smiles": "CC(C)COCC(CN(Cc1ccccc1)c1ccccc1)N1CCCC1", "note": "(stereo not drawn)", "result_ITMP": 66.8}
{"smiles": "NC(CSC(c1ccccc1)(c1ccccc1)c1ccccc1)C(=O)O", "note": "(stereo in doubt)", "result_ITMP": -1.96}
{"smiles": "CN(C(=O)CN1C(=O)COc2cc(Cl)c(Cl)cc21)[C@@H](CN1CCCC1)c1ccc(-c2cccc(C(N)=O)c2)cc1", "result_ITMP": 41.8}
{"smiles": "Cc1c(-c2ccc(O)cc2)n(Cc2ccc(OCCN3CCCCCC3)cc2)c2ccc(O)cc12", "result_ITMP": 57.2}
{"smiles": "N#CN/C(=N\\c1ccncc1)NCCCCCCOc1ccc(Cl)cc1", "result_ITMP": 0.38}
{"smiles": "CN1C2CCC1CC(OC(c1ccccc1)c1ccc(Cl)cc1)C2", "note": "(stereo not drawn)", "result_ITMP": 98.3}
{"smiles": "C[C@@H]1N=C(N)NC(N(C)C)=N1", "result_ITMP": -2.11}
{"smiles": "CC1(C)C(/C=C/C=C/C=C/C=C2/N(CCCCS(=O)(=O)[O-])c3ccc4ccccc4c3C2(C)C)=[N+](CCCCS(=O)(=O)[O-])c2ccc3ccccc3c21", "result_ITMP": -0.75}
{"smiles": "CC(=O)c1ccc2c(c1)N(CCCN1CCC(CCO)CC1)c1ccccc1S2", "result_ITMP": 50.4}
{"smiles": "CC(=O)c1ccc2c(c1)N(CCCN1CCN(CCO)CC1)c1ccccc1S2", "result_ITMP": 74.4}
{"smiles": "O=C1NNc2nc(CN3Cc4ccccc4C3)nc3cccc1c23", "result_ITMP": 0.43}
{"smiles": "COc1ccccc1C1(O)CCN(CCCn2c3ccccc3c3ccccc32)CC1", "result_ITMP": 52.4}
{"smiles": "C[C@@H]([C@H](C)O)[C@H](N)C(=O)O", "result_ITMP": 0.75}
{"smiles": "C[C@@H]1[C@H](O)[C@@H](C)/C=C/C=C/C=C/C=C/C=C/C=C/C=C/[C@H](O[C@@H]2O[C@H](C)[C@@H](O)[C@H](N)[C@@H]2O)C[C@@H]2O[C@](O)(C[C@@H](O)C[C@@H](O)[C@H](O)CC[C@@H](O)C[C@@H](O)CC(=O)O[C@H]1C)C[C@H](O)[C@H]2C(=O)O", "result_ITMP": 0.23}
{"smiles": "CNCCC(Oc1ccc(C(F)(F)F)cc1)c1ccccc1", "note": "(stereo not drawn)", "result_ITMP": 54.3}
{"smiles": "COc1cccc2c1C(=O)c1c(O)c3c(c(O)c1C2=O)C[C@@](O)(C(=O)CO)C[C@@H]3OC1C[C@H](N2CCO[C@H](OC)C2)C(O)[C@H](C)O1", "note": "(stereo partly drawn)", "result_ITMP": 0.2}
{"smiles": "C[C@H](Nc1ncnc2[nH]cnc12)c1cc2ccc(F)cc2nc1-c1ccccn1", "note": "[R4A_0002240_001 / SPE_A58947127]", "result_ITMP": 4.77}
{"smiles": "CC1=C(/C=C/C(C)=C/C=C/C(C)=C/C(=O)O)C(C)(C)CCC1", "note": "[R4A_0003961_001 / SPE_K71879491]", "result_ITMP": 4.7}
{"smiles": "CSc1ccc([C@H]2CN3CCC[C@H]3c3ccccc32)cc1", "note": "(racemic)", "result_ITMP": 14.1}
{"smiles": "CC[C@H]1[C@@H](O)[C@@H]2[C@H](CC[C@]3(C)[C@@H]([C@H](C)CCC(=O)O)CC[C@@H]23)[C@@]2(C)CC[C@@H](O)C[C@@H]12", "result_ITMP": -0.78}
{"smiles": "COC1CCN(C(=O)c2cc(Cc3n[nH]c(=O)c4ccccc34)ccc2F)CC1", "result_ITMP": 2.83}
{"smiles": "Nc1ncnc2c1ncn2C1OC2COP(=O)([O-])OC2C1O", "note": "(stereo not drawn)", "result_ITMP": -10.8}
